# Reference: PubChem BioAssay (NCI)
# Compounds without any hit were thinned out: in the full panel of roughly 83,000, 20% have a hit.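 Growth was measured after 48 h exposure to one concentration of compound in 96-well plates. Values under 10 count as active.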 Activity calls are given as the source filed them.
# Tested on: MDA-MB-468 breast
# Assay: NCI-60 one-dose screen, 48 h (100 = growth as untreated, 0 = no growth, -100 = all killed)
# Conditions: 10 µM unless noted
row,Structure (SMILES),growth
1,CN(C)C(=O)c1cc2cnc(Nc3ccc(-c4csc5c(=O)cc(N6CCNCC6)oc45)cc3)nc2n1C1CCCC1,19.6% (inactive)
2,C[C@@H]1C(=O)N(C[C@H](Cc2ccccc2)NC(=O)OCc2ccccc2)[C@]1(Cc1ccccc1)C(=O)OCc1ccccc1,24.6% (inactive)
3,Cc1nc(N2CCOCC2)sc1S(N)(=O)=O,97% (inactive)
4,COc1ccc(-c2cnc(-c3ccc(F)cc3)[nH]2)cc1,90.3% (inactive)
5,COc1cccc(-c2nn(-c3ccccc3)cc2-c2ccnc(NCCCNS(=O)(=O)c3ccc(Cl)cc3)c2)c1,25.6% (inactive)
6,O=C(NO)c1ccc(Cn2c(=O)n(-c3ccccc3F)c(=O)c3ccccc32)cc1,-10.8% (active)
7,CCN1CCN(Cc2cn(CC(=O)Nc3ccc4c(ccn4Cc4ccccc4)c3)nn2)CC1,97.2% (inactive)
8,CCCc1cc(CCC)n2nc(N)nc2n1,95.8% (inactive)
9,COc1cc2c(c(OC)c1OC)C(=O)CC(c1cccc(C(=O)Nc3cccc(Br)c3)c1)O2 (stereo not given),71% (inactive)
10,Cc1cc(O)c2c(c1)C(=O)c1cc(O)cc(O)c1C2=O,73.2% (inactive)
11,COc1ccc(C(=O)c2cc3c(N)c(C(=O)Nc4cccc(Cl)c4C)sc3nc2C)cc1,-2.98% (active)
12,C/C(CC(C)C)=N/NC(N)=S,7.03% (active)
13,Oc1c(C(Nc2ccccn2)c2cccc(Oc3ccccc3)c2)ccc2cccnc12 (stereo not given),-79.2% (active)
14,COc1cccc(OC)c1Oc1c(-c2nc3ccccc3s2)c(C)nn1-c1ccccc1,71.2% (inactive)
15,C#Cc1ccccc1NC(=O)c1sc2nc3c(cc2c1N)CCCCC3,119% (inactive)
16,Clc1ccc2nc(-c3ccc(-c4ccc(/C=N/NC5=NCCN5)cc4)s3)cn2c1,96.1% (inactive)
17,COc1ccc(-c2nc3cccc(O)c3c(=O)n2Cc2ccccc2)cc1COc1ccc(NC(C)=O)cc1,71.9% [3 µM] (inactive)
18,O=C(Nc1ccc(Oc2ccc(F)cc2)c(Cl)c1)c1cnccn1,31.8% (inactive)
19,Cc1[nH]c(-c2nc3ccccc3[nH]2)c(C)c1C(=O)N1CCOCC1,91.6% (inactive)
20,O=C1C=CC2(NN=C(c3ccccc3)N2c2cccc(Cl)c2)C(Cl)=C1 (stereo not given),71.7% (inactive)

row,Structure (SMILES),growth
1,COC(=O)CC[C@@H]1O[C@@H](c2cccc(C(F)(F)F)c2)[C@@H](O)[C@H]1O,89% (inactive)
2,C=C1C(=O)O[C@H]2[C@H]1CC/C(COC(=O)CCCCCCCCC(=O)OC/C1=C/CC[C@@]3(C)O[C@H]3[C@H]3OC(=O)C(=C)[C@@H]3CC1)=C\CC[C@@]1(C)O[C@@H]21,-32.7% (active)
3,COc1nc2ccccc2cc1/C=[N+](\[O-])c1ccccc1,88.6% (inactive)
4,c1ccc(-c2cn3c(-c4c[nH]c5ccccc45)csc3n2)cc1,3.41% (active)
5,CCC1=C(c2ccc(OC)cc2)C(C)(C)Oc2cc(O)c(CN3CCCC3)cc21,69.5% (inactive)
6,CCCC/C(CC)=N\NS(=O)(=O)c1ccc([N+](=O)[O-])cc1,109% (inactive)
7,COc1cc(CCCO)c(OC)c(OC)c1OC,104% (inactive)
8,c1ccc2c3c([nH]c2c1)C(c1ccc(C2NCCc4c2[nH]c2ccccc42)cc1)NCC3 (stereo not given),-83.2% (active)
9,O=S(=O)(NCCCNc1nccc(-c2c(-c3ccc(F)cc3)nc3sccn23)n1)c1ccc2ccccc2c1,51.8% (inactive)
10,O=C1/C(=C\c2cccc(OCCCCCOc3ccc(Cl)cc3)c2)N=C2SCCCN12,9.3% (active)
11,CCCCCCCCCCCC(c1ccccc1)N(C)C (stereo not given),95.4% (inactive)
12,O=C1OC(Cc2ccccc2)C1c1ccccc1 (stereo not given),97.4% (inactive)
13,COc1ccc(/C(C)=C(\c2ccc(Cl)cc2)c2ccc(OCCN(C)C)cc2)cc1F,66.2% (inactive)
14,Cc1ccc(C(=O)CC(=O)C(F)(F)C(F)(F)C(F)(F)F)s1,102% (inactive)
15,C[C@]12CC[C@@H]3c4ccc(O)cc4CC[C@H]3[C@@H]1C[C@H](O)[C@@H]2O,87.1% (inactive)
16,COc1cnc2c(c1)C(=O)c1c-2n(CCCN2CCNCC2)c(=O)c2cc(F)ccc12,-27.9% (active)
17,COc1ccc(C(=O)NC(=O)Nc2ccc3c(c2)NC(=O)/C3=C\c2[nH]c(C)c(CCC(=O)O)c2C)c(F)c1,59.7% (inactive)
18,CCNC(=O)Oc1ccc(/C(=C(/C)Cc2ccc(OC)cc2)c2ccc(OCCN(CC)CC)cc2)cc1,46.6% (inactive)
19,O=C(Nc1cccc(C(F)(F)F)c1)Nc1cccc(C(F)(F)F)c1,-6.39% (active)
20,CCOP(=O)(OCC)/C(=C\N1C(=O)CC(=O)NC1=S)C(=O)OC,107% (inactive)
